“And” between values parts separate entries of the source, which are not always exact repeats. Equal entries are not always repeated. About 83,000 compounds went through this panel and 20% of them were active in at least one assay; those are over-represented in the sample as a whole.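 Cells were grown in 96-well plates and exposed to the test compound at a single concentration for 48 hours; results are reported as percent growth, with values below 10 considered active.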 The source made the active and inactive calls.

The subject of the assay is MDA-MB-468 breast. Description: NCI-60 one-dose screen, 48 h (100 = growth as untreated, 0 = no growth, -100 = all killed). The following applies: 10 µM unless noted.
Consider `COc1cc(C2CC(=O)Nc3n[nH]c(-c4ccccc4)c32)cc(OC)c1OC` (stereo not given), for which the growth is 38.5% (inactive).

Turning to `COc1cc(-c2nc3ccc(C)cc3[nH]2)ccc1OCC(=O)N=Nc1c(O)[nH]c2ccc(Cl)cc12`, the growth is -48.7% (active).

With `O=C(CCl)Nc1ccc(Cc2ccc(NC(=O)CCl)cc2)cc1`, the growth is -36.8% (active).

Turning to `COc1ccc2c(c1)c(-c1nc(-c3c[nH]c4ncccc34)cs1)cn2C`, the growth is -5.16% (active).

`COC(=O)c1c(C)nc(C)c2c1C(=O)C(Br)=C(NCCCCO)C2=O`: the growth is 29.5% (inactive).

Take `Nc1c(C(=O)Nc2ccccc2)sc2nc3c(cc12)CCCCC3`: the growth was -9.1% (active).

Consider `Cc1cc(C)c(C#N)c(Sc2nc(C)c([N+](=O)[O-])c(C)c2C#N)n1`, for which the growth is 46% (inactive).

As to `Cc1ccc([P+](Cc2ccccc2)(c2ccccc2)c2ccccc2)cc1`, the growth was -13.5% (active).

As for `N=C(N)c1ccc(-c2ccc(-c3cccs3)s2)cc1F`, the growth was -77.4% (active).

Consider `O=C(NC1CCN(Cc2ccccc2)CC1)c1cc(C(=O)NC2CCN(Cc3ccccc3)CC2)cc(C(=O)NC2CCN(Cc3ccccc3)CC2)c1`, for which the growth was 84.9% (inactive).

As to `Nc1cccc2cccc([N+](=O)[O-])c12`, the growth was 109% (inactive).

For the compound `O=CN1N=C(c2cccc(Nc3ccnc4cc(Cl)ccc34)c2)CC1c1ccc(Cl)cc1` (stereo not given), the growth is -4.05% (active).

Take `COc1ccc(CC(C)=C(c2ccc(OCCN3CCCCCC3)cc2)c2ccc(OCCN3CCCCCC3)cc2)cc1`: the growth is -81.2% (active).

Regarding `CCCCCc1ccc(S(=O)(=O)Nc2cc(-c3csc(NC(=O)CN4CCN(C)CC4)n3)ccc2N2CCN(C)CC2)cc1`, the growth is 51.7% (inactive).

`Cc1ccc(/C=N/Nc2nc(Nc3ccccc3)nc(Nc3ccc(S(N)(=O)=O)cc3)n2)cc1`: the growth is 65% (inactive).

With `CC(=O)c1cc(C(=O)c2ccc3c(c2)Sc2ccccc2N3)c2c(C)cccn12`, the growth is 14% (inactive).

Consider `CC1(COc2ccc3ncc(C#Cc4cncc(C(=O)Nc5cc(C(C)(C)C)on5)c4)n3n2)COC1`, for which the growth is 85% (inactive).

`COc1ccc(-c2cc(C(=O)N3N=C(c4ccc(N)cc4)CC3c3ccc(OC)cc3)c3cc(OC)ccc3n2)cc1` (stereo not given): the growth is 37.6% (inactive).

As for `Cn1ccnc1C(=O)/C=C/c1ccc(CC(=O)Nc2ccccc2)cc1`, the growth is -12.9% (active).

With `COc1ccccc1NC(=O)Cn1cc(CN2CCN(c3ccnc4cc(Cl)ccc34)CC2)nn1`, the growth was 80.8% (inactive).

On to `COC(=O)c1c2c(c(C)[n+]([O-])c1C)C(=O)C=C(NCc1ccccc1)C2=O`, for which the growth was -68.9% (active).

On to `CCCCC(CCCCCC(CCCC)C1NC(C)Cc2cc(OC)c(OC)cc21)C1NC(C)Cc2cc(OC)c(OC)cc21` (stereo not given), for which the growth is -84.7% (active).

Take `O=C1Nc2ccc(Cl)cc2/C1=C\c1c(-c2ccc(F)cc2)nc2ccccn12`: the growth is -13.6% (active).

Take `O=C(O)c1cccc([N+](=O)[O-])c1/C=C/c1ccccc1`: the growth is 102% (inactive).

Consider `CCOc1ccc2nc3cc(N)ccc3c(N)c2c1`, for which the growth was -84.6% (active) and -33.5% (active).

Turning to `Cc1ccccc1NC1CC(=O)N(c2ccc(Cl)cc2Cl)C1=O` (stereo not given), the growth is 105% (inactive).

With `O=C(c1ccccc1)c1ccco1`, the growth is 118% (inactive).

For `Fc1ccc(-c2cc(C(Cl)Cl)no2)cc1`, the growth is 104% (inactive).

With `O=C1/C(=C\c2ccccc2)CN(C(=O)c2ccccc2)C/C1=C\c1ccccc1`, the growth was -48.6% (active).

As for `Cc1csc(Nc2nc(-c3cccc(Br)c3)nc(C(Cl)(Cl)Cl)n2)n1`, the growth is -29.8% (active).

In the case of `COc1ccc(-c2cnc(SCC(=O)Nc3ccc(-c4nc5ccccc5s4)cc3)n2-c2ccc(OC)cc2)cc1`, the growth was -12.7% (active).

For the compound `CCOC(=O)c1c(Nc2ccccc2)nn2c(-c3ccccc3)ccnc12`, the growth was 98% (inactive).

In the case of `CCNC(=O)N1CCc2cc(OC)c(OCCc3ccc(OC)c(N)c3)cc2C1c1ccc(C)cc1C` (stereo not given), the growth is -0.144% (active).

Consider `O=C(Nc1ccc(OS(=O)(=O)Cc2ccccc2)cc1)C12CC3CC(CC(C3)C1)C2`, for which the growth is 66.6% (inactive).

Regarding `O=C(c1ccccc1)C1(Br)CCCCC1`, the growth is 90.3% (inactive).

For `COc1cc(OCc2cccc(Br)c2C)cc(OC)c1C=O`, the growth is 20.8% (inactive).

With `CCCC(=O)NC(c1cccnc1)c1cc(C)c2cccnc2c1O` (stereo not given), the growth is 19.8% (inactive).

For `C#CCOc1ccc2ncnc(N3CCC(NC(=O)CCl)CC3)c2c1`, the growth was 15.4% [8.25 µM] (inactive).

Take `COc1ccc(/C=C\c2nc3ccccc3s2)cc1OP(=O)(O)O`: the growth is 12.4% (inactive).

Take `CCN(CCNc1ccc(C)c2sc3cc(Cl)ccc3c(=O)c12)CC(C)O` (stereo not given): the growth is 62.2% (inactive).
